For 29 compounds, Potency results are on record in PubChem BioAssay AID2590 (National Center for Advancing Translational Sciences (NCATS), 2010).

Several values for one entry are separate records, joined by “and”; a condition that tells them apart may be missing. Equal entries are not always repeated. Records with an inconclusive call do not appear. Activity calls are given as the source filed them. Calls follow the shape of the dose curve; as a rule, active = well fitted curve in the direction sought with a large enough effect; inconclusive = small, poorly fitted or top-dose-only effect, or another doubt; inactive = no such curve, though single readings can be large or run the other way.
Potency is read from the fitted curve at half-maximal effect.

Sequence of Lysosomal acid glucosylceramidase (Homo sapiens) (P04062 whole entry N409S): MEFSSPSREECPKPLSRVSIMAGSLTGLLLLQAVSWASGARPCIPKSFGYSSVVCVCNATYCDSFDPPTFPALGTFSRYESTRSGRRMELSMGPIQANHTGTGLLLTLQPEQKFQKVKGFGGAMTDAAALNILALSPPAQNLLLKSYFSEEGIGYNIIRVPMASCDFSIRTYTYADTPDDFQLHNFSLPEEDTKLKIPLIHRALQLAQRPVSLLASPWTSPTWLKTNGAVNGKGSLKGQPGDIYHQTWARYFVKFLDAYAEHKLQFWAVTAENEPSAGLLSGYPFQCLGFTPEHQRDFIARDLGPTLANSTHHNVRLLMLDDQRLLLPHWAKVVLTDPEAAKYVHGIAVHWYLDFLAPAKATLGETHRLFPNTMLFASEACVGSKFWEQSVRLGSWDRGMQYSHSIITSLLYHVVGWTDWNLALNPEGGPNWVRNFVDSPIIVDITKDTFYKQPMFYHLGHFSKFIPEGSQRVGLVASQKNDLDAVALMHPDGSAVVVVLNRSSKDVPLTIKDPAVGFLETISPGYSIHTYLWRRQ

In the test the target is Lysosomal acid glucosylceramidase (Homo sapiens) (UniProt P04062). Put plainly: qHTS Assay for Inhibitors and Activators of N370S glucocerebrosidase as a Potential Chaperone Treatment of Gaucher Disease: Primary Screen Confirmation.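 As to Potency: enzyme source is Gaucher patient spleen homogenate not purified recombinant protein.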 Conditions: N370S glucocerebrosidase enzyme activity, fluorogenic substrate; series mostly up to 54 µM. A digest of the protocol:
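Patient-spleen homogenate carrying N370S GC (27 ug) in pH 5.0 citrate buffer with 0.01% Tween-20, 1 mM 4-methylumbelliferyl-beta-glucoside, 40 min at 37C; fluorescence 365/440 nm after NaOH/glycine stop; AC50 from Hill fits.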
On the technique in general: In qHTS, concentration-response curves come from the screen itself.
For `Cc1ccc(CC(=O)Nc2cccc(C)n2)cc1`, the Potency result was “inactive”. In the case of `CCOC(=O)c1ccccc1S(=O)(=O)N1CCN(c2nc(-c3cccs3)nc3ccccc23)CC1`, the Potency was 0.366 µM (active). In the case of `COc1ccc(S(=O)(=O)N2CCN(c3nc(-c4cccs4)nc4ccccc34)CC2)cc1` it was 0.819 µM (active); in that of `Cc1ccc(S(=O)(=O)N2CCC(c3nc(-c4cccs4)nc4ccccc34)CC2)cc1`, “inactive”; in that of `Cc1ccc(S(=O)(=O)N2CCN(c3nc(-c4cccs4)cc4ccccc34)CC2)cc1`, 3.26 µM (active). In the case of `CCOCCCNc1nc(-c2ccccc2)nc2ccccc12` it was 10.1 µM (active); in that of `NC(=NCCCCCCN=C(N)/N=C(\N)Nc1ccc(Cl)cc1)/N=C(\N)Nc1ccc(Cl)cc1`, 11.6 µM (active) and 18.3 µM (active) and 16.3 µM (active); in that of `CN(CCCc1cnc[nH]1)C(=S)NCCCN(Cc1ccc(Cl)cc1)c1ccc(Br)cn1`, 11.4 µM (active).

Regarding `O=S(=O)(c1ccc2ccccc2c1)N1CCN(c2nc(-c3cccs3)nc3ccccc23)CC1`, the Potency was 0.326 µM (active). In the case of `O=S(=O)(c1ccccc1)N1CCN(c2nc(-c3ccc(F)cc3)nc3cc(Cl)ccc23)CC1` it was “inactive”; in that of `Cc1nc2nc(-c3ccc(F)cc3)cn2nc1C`, “inactive”; in that of `Cc1ccc(Nc2cc(C)nc(-c3ccccc3)n2)cc1`, 4.11 µM (active). Consider `N#Cc1ccccc1S(=O)(=O)N1CCN(c2nc(-c3cccs3)nc3ccccc23)CC1`, for which the Potency was 2.25 µM (active) and 1.13 µM (active). For `O=S(=O)(c1ccc2c(Cl)cccc2c1)N1CCN(c2nc(-c3cccs3)nc3ccccc23)CC1`, the Potency is 2.01 µM (active).

Turning to `O=C(NCCCc1cnc[nH]1)NCCCN(Cc1ccc(Cl)cc1)c1ccc(Br)cn1`, the Potency is 1.01 µM (active). Take `Cc1ccc(S(=O)(=O)N2CCN(c3nc(-c4ccc(F)cc4)nc4cc(Cl)ccc34)CC2)cc1`: the Potency result was “inactive”. Take `Cc1ccc2nc(-c3ccc(SCC(=O)N4CCc5ccccc54)nc3)[nH]c2c1`: the Potency is 10 µM (active). In the case of `c1ccc(CNc2nc(-c3cccs3)nc3ccccc23)cc1` it was 7.13 µM (active) and 5.66 µM (active). In the case of `O=C(c1ccc2c(c1)OCCO2)N1CCN(c2nc(-c3cccs3)nc3ccccc23)CC1` it was 3.66 µM (active); in that of `O=S(=O)(Cc1ccccc1)N1CCN(c2nc(-c3cccs3)nc3ccccc23)CC1`, 2.25 µM (active). Regarding `O=S(=O)(c1ccc2ncccc2c1)N1CCN(c2nc(-c3cccs3)nc3ccccc23)CC1`, the Potency is 0.8 µM (active). As for `Cc1ccc(S(=O)(=O)N2CCN(c3nc(-c4ccc(CN5CCOCC5)s4)nc4ccccc34)CC2)cc1`, the Potency is 11.3 µM (active). In the case of `O=C(c1ccccc1)N1CCN(c2nc(-c3cccs3)nc3ccccc23)CC1` it was 1.42 µM (active); in that of `Cc1ccc(S(=O)(=O)N2CCN(c3nc(-n4cnc5ccccc54)nc4ccccc34)CC2)cc1`, “inactive”. In the case of `COc1cccc(NC(=O)CSc2nc3c(sc4ccccc43)c(=O)n2CCCN2CCCC2)c1` it was “inactive”; in that of `CNCCN(C)c1nc(-c2cccs2)nc2ccccc12`, “inactive”; in that of `Cc1ccc(S(=O)(=O)N2CCN(c3nc(-c4cnccn4)nc4ccccc34)CC2)cc1`, “inactive”.

In the case of `Cc1csc(NC(=O)CN2C(=O)c3ccccc3S2(=O)=O)n1`, the Potency entry was “inactive”. `CCCCNC(=S)NCCCN(Cc1ccc(Cl)c(Cl)c1)c1ccc(Br)cn1`: the Potency entry was “inactive”.
